# Bioassay records: PubChem BioAssay, several laboratories
# The list is not random: actives were taken first. Their share in the collection is about 4.9%.
# Calb FLC: C. albicans growth modulation with fluconazole | C. albicans CaCi-2 (fluconazole-resistant clinical isolate) + fluconazole, Alamar Blue growth, 48 h | AID 1979 | growth inhibition, % (concentration not given with the values) | 300,000 tested, 0.57% active;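 active = growth inhibition above about 58% in most replicates, limit read from the data, passing the limit was not always enough; inconclusive = exactly half the replicates above a set limit; inactive = most replicates below a set limit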;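 note: all wells also contain fluconazole at 8 µg/ml as a sub-toxic cotreatment; 0% = median of DMSO wells and 100% = median of geldanamycin control wells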
# PP5 inh: blocks human protein phosphatase 5 activity. P53041. purified PP5c, OMFP substrate fluorescence. inhibition, % at 6.7 µM. 320,000 tested, 0.18% active. AID 1987;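 active = inhibition above the campaign's mean inhibition across all tested compounds plus 3 SD, cut at about 9.5% in these data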;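 note: 0% = DMSO only and 100% = 100 µM cantharidin control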
# Mdm2-MdmX inh: disrupts the human Mdm2-MdmX interaction. O15151+Q00987. SaOS-2 split-luciferase Mdm2/MdmX complementation, luminescence. inhibition, % at 8 µM. 330,000 tested, 3% active;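 active = inhibition of at least 50% at 8 µM in the primary screen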
# Beta cell apopt: blocks beta cell apoptosis; INS-1E cytokine-induced death, ATP luminescence, 48 h; percent of positive-control rescue, neutral wells zero; protection from apoptosis, % (test concentration not listed); 300,000 tested, 0.8% active; AID 435005;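 active = Every replicate reaches about 75%, or at least half do and their mean reaches it too, limit read from the data; inconclusive = At least half of replicates reach the limit but their mean does not; inactive = Under half of replicates reach the limit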;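 note: 0% = cytokine-treated negative control wells and 100% = positive control rescue; higher means more ATP so stronger rescue from cytokine killing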
# PP1 counter: blocks human PP1-alpha phosphatase, a PP5 counter-screen; purified PP1alpha, OMFP fluorescence; AID 2235; inhibition, % at 6.7 µM; P62136; 320,000 tested, 0.9% active;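 active = inhibition above the mean inhibition of all tested compounds plus 3 SD, computed separately for each screening campaign, cut at about 15% in these data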
# Target sequence (P62136 whole entry, looked up): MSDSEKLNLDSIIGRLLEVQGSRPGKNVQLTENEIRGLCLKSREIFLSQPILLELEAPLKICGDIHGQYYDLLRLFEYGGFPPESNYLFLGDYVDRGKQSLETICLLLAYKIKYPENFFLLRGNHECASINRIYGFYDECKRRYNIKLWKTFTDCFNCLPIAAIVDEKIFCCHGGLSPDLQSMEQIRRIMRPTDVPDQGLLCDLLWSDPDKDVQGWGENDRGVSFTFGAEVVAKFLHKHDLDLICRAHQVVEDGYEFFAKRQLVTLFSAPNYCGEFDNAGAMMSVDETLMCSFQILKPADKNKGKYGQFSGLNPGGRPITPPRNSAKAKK
# CSC inhib: cancer stem cell inhibition | cancer stem cell-like cells viability, luminescence | inhibition, % at 7.5 µM | 300,000 tested, 1.1% active | AID 2717; in the data active = inhibition above about 75%; inconclusive = no clear call, values can overlap the other calls; tested in HMLE shEcad cells
# Mdm2 MdmX conf: confirmation of human Mdm2/MdmX interaction inhibitors; shares compounds with Mdm2-MdmX inh; Mdm2-MdmX binding, luminescent assay; inhibition, % at 8 µM; 10,000 tested, 55% active; AID 489028; in the data active = inhibition above about 40%
# FLuc counter: inhibits full-length luciferase, flagging false Mdm2/MdmX hits; shares compounds with Mdm2-MdmX inh; SaOS-2 full-length luciferase counterscreen, luminescence; inhibition, % at 8 µM; 6,200 tested, 77% active; AID 504607;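 active = mean inhibition at 8 µM reaching about 37%, which flags the compound as non-specific, limit read from the data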;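 note: p53-null SaOS-2 cells with luciferase driven by a doxycycline-inducible promoter; compound on cells about two nights before reading with doxycycline added after day one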
# Active calls of the source: *; ? = inconclusive; · = not tested or not shown; + = active, no number.
SMILES,Calb FLC,PP5 inh,Mdm2-MdmX inh,Beta cell apopt,PP1 counter,CSC inhib,Mdm2 MdmX conf,others
CC(C)N(C(=O)[C@H]1C[C@H](CC(=O)NCC23CC4CC(CC(C4)C2)C3)C(=O)N2CCc3c([nH]c4ccc(Cl)cc34)[C@]12C)C(C)C,·,·,92*,·,·,·,50*,FLuc counter=73*
Cn1cc(C(=O)N/N=C/c2ccc3c(c2)OCO3)c2ccccc21,-33,-2,66*,9,-4,32,44*,FLuc counter=64*
C=C1C(=O)[C@@]23[C@H](O)C[C@@H]4C(C)(C)CC[C@H](O)[C@]4(C)[C@@H]2C[C@H](O)[C@@H]1[C@H]3O,-14,2,83*,-62,-4,57,15,
O=C(CN1CC(c2ccccc2)CC1=O)N/N=C/c1cc(Br)ccc1O (stereo not drawn),4,0,62*,39,1,39,65*,FLuc counter=43*
N#CC1=C(N)OC2=C(CCc3ccccc32)C1c1ccccc1 (stereo not drawn),-2,3,74*,28,3,3,52*,FLuc counter=143*
COc1ccc(CNC(=O)CN(C)S(=O)(=O)c2ccc3c(c2)OCCO3)cc1OC,·,0,3,-2,-7,-9,·,
c1cc(Nc2cccc3nccnc23)c2nccnc2c1,-1,3,61*,7,4,-1,52*,FLuc counter=90*
CCN(c1ccccc1)S(=O)(=O)c1ccc(OC)c(NC(=O)CN2C(=O)NC(C)(C)C2=O)c1,·,-1,-13,-2,-2,·,·,
COC(=O)c1ccc(/C=C2/SC(=S)N(CCCC(=O)Nc3ccccn3)C2=O)cc1,7,0,75*,-12,2,63,32,
CN(Cc1ccco1)C(=O)CSc1nn2c(=O)c(C(C)(C)C)nnc2s1,·,·,13,-3,·,-4,·,
COC(=O)c1ccc(CN2CCCC(CO)(Cc3ccccc3F)C2)cc1 (stereo not drawn),0,0,-8,3,-2,11,·,
Cc1cccc(-c2n[nH]c(=S)n2-c2ccccc2)c1[N+](=O)[O-],4,-2,-24,-3,-2,-13,·,
COC(=O)c1c(-c2ccc3ccccc3c2)csc1NC(=O)Cc1ccc(OC)c(OC)c1,26,1,55*,-6,7,-2,54*,FLuc counter=57*
COc1ccc(NC(=O)Nc2cccc([N+](=O)[O-])c2)cc1Cl,-4,3,46,59,0,41,·,
COC(=O)[C@@]1(Cc2ccccc2)[C@H]2C(=O)N(Cc3ccccc3)C(=O)[C@H]2[C@H]2CN=C(SCc3ccc(C#N)cc3)N21,·,·,91*,·,·,·,95*,FLuc counter=28
CC(=O)NC(c1cc(Cl)c2cccnc2c1O)C1CC1 (stereo not drawn),·,0,53*,87*,1,110*,49*,FLuc counter=33
O=C1N[C@@H](Cc2ccccc2)COC(=O)[C@H](Cc2ccc(F)cc2)CC/C=C/C[C@@H]1CC(=O)N(CCO)Cc1ccccc1,·,·,25,-4,·,·,·,
CCC(C)[C@H](NC(=O)N1CC(=O)Nc2ccccc21)C(=O)N[C@@H](Cc1c[nH]c2ccccc12)C(=O)O (stereo partly drawn),5,1,3,-1,-4,-7,·,
Cn1c(O)c(/C=C2\C=Nc3ccccc32)sc1=Nc1ccc(C(=O)O)cc1,13,3,35,-7,7,7,·,
NNC(=O)C(=O)NCCCN1CCOCC1,18,-2,-11,·,1,1,·,
Oc1c(N=Nc2ccccn2)ccc2ccccc12,-3,2,91*,96*,11,99*,46*,FLuc counter=46*
CC(=O)N[C@H]1[C@H](Oc2ccc3c(c2)CCC2C3CC[C@]3(C)C(=O)CCC23)O[C@H](CO)[C@@H](O)[C@@H]1O (stereo partly drawn),-1,-1,1,-5,0,-1,·,
CCN(CC)C(=O)c1oc2ccc(S(=O)(=O)N3CC(C)CC(C)C3)cc2c1C (stereo not drawn),-2,6,35,63,4,-5,·,
Cc1nc2cc3ccccc3cc2c(=O)[nH]1,3,1,-7,5,-4,-8,·,
O=c1oc(C2(O)CCCCC2)cc2ccc(/C=C/c3ccc(F)cc3)cc12,·,3,20,3,-4,23,·,
SMILES,Calb FLC,PP5 inh,Mdm2-MdmX inh,Beta cell apopt,PP1 counter,CSC inhib,Mdm2 MdmX conf,others
Cc1c(CCOC(=O)C2C3CC4CC(C3)CC2C4)sc[n+]1CC(=O)c1ccc(Br)cc1 (stereo not drawn),29,4,67*,52,12,108*,16,
Cc1ccc(NC(=O)CS(=O)c2ccccc2N)c(C)c1 (stereo not drawn),14,4,-9,-14,3,·,·,
CC(Nc1nc(-c2ccccc2)nc2ccccc12)c1ccccc1 (stereo not drawn),-5,6,13,6,2,?,·,
CN(C)c1nc(F)c(F)c(S(=O)(=O)c2ccccc2)c1F,8,-2,18,6,3,3,·,
c1ccc(CSc2ncn[nH]2)nc1,-4,1,23,-3,-3,-20,·,
CSc1nc2c(cnn2-c2ccc(C)c(C)c2)c(=O)[nH]1,-9,0,53*,·,-1,-2,5,
O=c1[nH]c(=O)n([C@H]2C[C@H](O)[C@@H](CO)O2)cc1C(F)(F)F,·,0,60*,5,3,71,52*,FLuc counter=56*
CCOC(=O)c1cc(-c2ccncc2)nc2c1c(C)nn2C,45,1,46,7,-1,-2,·,
CCCn1c(=S)[nH]c2cc(C(=O)N3CCN(C4CCCCC4)CC3)ccc2c1=O,0,3,17,3,-6,8,·,
Cc1ccc(OC(=O)c2oc3ccc(F)cc3c2C)c(C)c1,6,2,52*,55,-4,-2,-25,
N=c1c2c(ncn1CCCO)Oc1c(ccc3ccccc13)C2c1ccccc1 (stereo not drawn),12,1,62*,19,1,50,31,
O=C1C=C(c2cc3ccccc3s2)C[C@@H](c2ccc3c(c2)OCO3)C1,·,0,67*,-17,-1,-11,41*,FLuc counter=101*
S=C(NCCNCc1ccccc1)NC1CCCCC1,-4,1,51*,19,0,47,11,
CCn1c(=O)c(C(=O)Nc2ncccc2O)c(O)c2ccccc21,32,1,2,-1,14,1,·,
CCOC(=O)C(C)Sc1nc(-c2ccccc2)nc2ccccc12 (stereo not drawn),?,3,6,-6,-4,14,·,
COC(=O)CS(=O)(=O)c1ccsc1C(=O)Nc1ccc(F)c(F)c1,22,0,8,0,-2,·,·,
C=CCn1c(C)cc(C(=O)CN2C(=O)c3ccccc3S2(=O)=O)c1C,·,0,74*,2,-4,-8,79*,FLuc counter=53*
Cn1c(NCC(O)c2ccccc2)nc2c1c(=O)n(Cc1ccc(Cl)c(Cl)c1)c(=O)n2C (stereo not drawn),3,4,63*,4,-4,-10,21,
Nc1cccc2c1C(=O)N(C(=O)/C=C/c1cccc(F)c1)C2=O,-2,-1,56*,-2,-4,25,50*,FLuc counter=65*
CC1CN(C(=O)c2ccccc2OCc2ccccc2Cl)CC(C)O1 (stereo not drawn),·,4,-3,4,-5,·,·,
Cc1ccc(-c2nc3ccccc3[nH]2)cc1NC(=O)c1ccc2c(c1)OCO2,-8,1,16,-2,-1,-9,·,
